The source made the active and inactive calls.

These results are taken from PubChem BioAssay.

In assay [1] the test system is Plasmodium falciparum Sir2 (PF13_0152, Sir2A). Nature of the assay: pfSir2 binders on small-molecule microarrays, primary screen, biochemical, small-molecule microarray, 635 nm fluorescence (AID 1098).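 Also: score merges spot fluorescence intensity with its signal-to-noise ratio.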 Particulars: small-molecule microarray binding, fluorescence 635 nm; higher = more signal.
A short description of assay [2]: small-molecule microarray binders of probe aDKK1, primary screen, biochemical, biotinylated probe, 635/667 nm fluorescence (AID 1099).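 Also: score merges 667nm spot fluorescence with signal to noise across triplicate slides.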 As to conditions: higher = more signal.
A short description of assay [3]: small-molecule microarray binders of probe aCHRDL2, primary screen, biochemical, biotinylated probe, 635/667 nm fluorescence (AID 1100). Particulars: higher = more signal.
Assay [4] is described as follows: splicing luciferase reporter signal modulators, primary screen, spliceosome inhibition project, cell-based, HEK293, splice +/- reporter (AID 1101).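 Also: HEK293 cells carrying a splicing-competent luciferase reporter gene; test concentration not given here.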 As to conditions: luminescence, 24 h, higher = more signal, called active from +8 up or from −8 down. A general note: In a reporter assay the amount or activity of a reporter protein is the signal.
The target of assay [5] is Fibroblast growth factor 10 (Homo sapiens) (UniProt O15520). Nature of the assay: FGF10 binders on small-molecule microarrays, primary screen, biochemical, small-molecule microarray, 635 nm fluorescence (AID 1102). Particulars: FGF10 binding, fluorescence 635 nm, higher = more signal.
Chain of Fibroblast growth factor 10 (Homo sapiens) (O15520 whole entry, looked up): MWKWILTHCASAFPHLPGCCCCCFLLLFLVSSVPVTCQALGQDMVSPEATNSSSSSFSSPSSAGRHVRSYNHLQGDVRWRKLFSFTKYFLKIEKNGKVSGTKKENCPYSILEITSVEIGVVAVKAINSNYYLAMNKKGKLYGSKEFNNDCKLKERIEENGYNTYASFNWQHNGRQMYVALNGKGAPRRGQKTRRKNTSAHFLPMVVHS
The test system of assay [6] is glycogen synthase kinase-3 (GSK3A per assay name; protocol says GSK3B). Nature of the assay: GSK3 binders on small-molecule microarrays, primary screen, biochemical, small-molecule microarray, 635 nm fluorescence, GSK3A (AID 1103). Also: the record names both GSK3A and GSK3B. Particulars: small-molecule microarray binding, fluorescence 635 nm; higher = more signal.
In assay [7] the target is Epidermal growth factor receptor (Homo sapiens) (UniProt P00533). Nature of the assay: EGFR binders on small-molecule microarrays, primary screen, biochemical, small-molecule microarray, 635 nm fluorescence (AID 1104).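 Also: score merges 667 nm emission intensity with spot signal to noise over triplicate slides.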 Particulars: EGFR binding, higher = more signal.
Chain of Epidermal growth factor receptor (Homo sapiens) (P00533 whole entry, looked up): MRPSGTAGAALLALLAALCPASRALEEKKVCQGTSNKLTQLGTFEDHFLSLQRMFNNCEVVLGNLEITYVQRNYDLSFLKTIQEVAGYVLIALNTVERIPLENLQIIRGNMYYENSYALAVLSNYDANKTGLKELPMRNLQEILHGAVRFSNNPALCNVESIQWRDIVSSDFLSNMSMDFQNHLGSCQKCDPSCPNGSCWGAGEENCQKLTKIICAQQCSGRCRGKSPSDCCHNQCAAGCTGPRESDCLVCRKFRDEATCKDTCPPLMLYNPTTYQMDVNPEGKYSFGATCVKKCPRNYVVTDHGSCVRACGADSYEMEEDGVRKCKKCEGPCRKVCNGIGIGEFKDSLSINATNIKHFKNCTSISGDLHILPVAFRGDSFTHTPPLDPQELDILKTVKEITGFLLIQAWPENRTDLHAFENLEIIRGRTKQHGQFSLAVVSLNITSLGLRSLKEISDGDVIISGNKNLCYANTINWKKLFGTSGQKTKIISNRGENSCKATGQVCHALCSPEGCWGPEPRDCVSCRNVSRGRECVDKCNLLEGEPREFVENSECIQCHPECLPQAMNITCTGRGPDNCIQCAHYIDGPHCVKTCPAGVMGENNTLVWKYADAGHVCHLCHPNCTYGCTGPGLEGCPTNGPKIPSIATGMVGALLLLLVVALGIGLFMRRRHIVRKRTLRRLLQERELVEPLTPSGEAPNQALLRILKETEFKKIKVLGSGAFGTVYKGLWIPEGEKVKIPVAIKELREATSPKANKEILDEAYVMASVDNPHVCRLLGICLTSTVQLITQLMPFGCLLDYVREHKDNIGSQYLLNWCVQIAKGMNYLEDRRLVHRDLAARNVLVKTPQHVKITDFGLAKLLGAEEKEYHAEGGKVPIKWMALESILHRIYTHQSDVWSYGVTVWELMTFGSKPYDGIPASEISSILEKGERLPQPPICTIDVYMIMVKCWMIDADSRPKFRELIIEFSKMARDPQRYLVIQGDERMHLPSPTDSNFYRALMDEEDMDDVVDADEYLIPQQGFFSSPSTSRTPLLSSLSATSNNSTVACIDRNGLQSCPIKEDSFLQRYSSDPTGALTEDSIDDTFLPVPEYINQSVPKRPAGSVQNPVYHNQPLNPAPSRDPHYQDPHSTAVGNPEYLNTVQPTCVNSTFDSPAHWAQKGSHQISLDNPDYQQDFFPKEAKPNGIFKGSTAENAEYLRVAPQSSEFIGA
In assay [8] the target is Follistatin-related protein 3 (Homo sapiens) (UniProt O95633). Put plainly: FSTL3 binders on small-molecule microarrays, primary screen, biochemical, small-molecule microarray, 635 nm fluorescence (AID 1105).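 Also: score merges emission near 667 nm and signal to noise per printed spot across three slides.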 Particulars: FSTL3 binding, higher = more signal.
Chain of Follistatin-related protein 3 (Homo sapiens) (O95633 whole entry, looked up): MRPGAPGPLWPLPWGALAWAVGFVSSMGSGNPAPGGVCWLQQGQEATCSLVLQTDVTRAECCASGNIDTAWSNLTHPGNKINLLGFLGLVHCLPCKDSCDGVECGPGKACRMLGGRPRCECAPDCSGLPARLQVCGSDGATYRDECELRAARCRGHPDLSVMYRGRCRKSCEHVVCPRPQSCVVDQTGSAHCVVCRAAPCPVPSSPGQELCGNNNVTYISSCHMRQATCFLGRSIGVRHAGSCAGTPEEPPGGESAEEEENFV
The target in assay [9] is Dickkopf-related protein 1 (Homo sapiens) (UniProt O94907). Nature of the assay: DKK1 binders on small-molecule microarrays, primary screen, biochemical, small-molecule microarray, 635 nm fluorescence scan (AID 1106).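 Also: score merges emission near 667 nm with signal to noise over three replicate slides.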 As to conditions: DKK1 binding, higher = more signal.
Chain of Dickkopf-related protein 1 (Homo sapiens) (O94907 whole entry, looked up): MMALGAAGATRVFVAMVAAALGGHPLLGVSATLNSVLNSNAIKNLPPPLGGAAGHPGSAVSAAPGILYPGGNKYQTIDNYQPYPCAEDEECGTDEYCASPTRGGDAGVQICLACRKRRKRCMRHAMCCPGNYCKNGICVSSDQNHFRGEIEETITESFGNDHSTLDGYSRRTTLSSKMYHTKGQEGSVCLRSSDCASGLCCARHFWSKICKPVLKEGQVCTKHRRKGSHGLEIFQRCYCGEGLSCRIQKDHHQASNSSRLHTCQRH
The subject of assay [10] is Inhibin beta A chain (activin A). Put plainly: INHBA (activin A) binders on microarrays, primary screen, biochemical, small-molecule microarray, 635 nm fluorescence scan (AID 1107).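 Also: mouse activin A protein probed at 4.33 µg/mL on printed slides; score merges bound-protein fluorescence near 667 nm with spot signal-to-noise.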 As to conditions: small-molecule microarray binding, higher = more signal.
In assay [11] the test system is Human papillomavirus type 1a protein E7 (residues 44-93). Nature of the assay: HPV1a E7 fragment binders on microarrays, primary screen, biochemical, small-molecule microarray, residues 44-93, 635 nm fluorescence (AID 1108).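 Also: E7 fragment applied at 1 µg/mL in TBST for 1 h at 4 C; score combines spot fluorescence with its signal to noise ratio.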 As to conditions: small-molecule microarray binding, fluorescence 635 nm; higher = more signal.
Assay [12] is described as follows: modulators of HCV replicon luciferase signal, primary screen, HCV replication inhibitor project, Huh7 cells, luciferase reporter (AID 1109).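 Also: huh7 hepatoma cells harbouring a luciferase neomycin HCV replicon reporter; luciferase luminescence as measure of HCV replicon replication; test concentration not given here.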 Particulars: 48 h, higher = more signal. In general terms: Replicon systems follow genome replication, usually without infectious particles.
Assay [13] addresses Left-right determination factor 2 (Homo sapiens) (UniProt O00292). Put plainly: LEFTY2 binders on small-molecule microarrays, primary screen, biochemical, small-molecule microarray, 635 nm fluorescence scan (AID 1110). As to conditions: LEFTY2 binding, higher = more signal.
Assay [14] addresses Calmodulin-1 (Homo sapiens) (UniProt P0DP23). Nature of the assay: CALM1 binders on microarrays, EGTA buffer, profiling panel, biochemical, small-molecule microarray, Cy5-labelled CALM1 (AID 1111).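 Also: labelled calmodulin applied in Tris saline Tween buffer holding calcium plus EGTA and DTT.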 Particulars: Cy5-CALM1 binding fluorescence, higher = more signal.
For assay [15] the target is unchanged. Put plainly: calcium-bound CALM1 binders on microarrays, profiling panel, artefact control for SMM control-protein annotation, biochemical, small-molecule microarray, Cy5-labelled CALM1, plus calcium (AID 1112).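 Also: score merges spot fluorescence with signal to noise from triplicate slides.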 As to conditions: Cy5-CALM1 binding fluorescence, higher = more signal.
The nature of assay [16]: small-molecule microarray binders of probe aWnt5a, primary screen, biochemical, biotinylated probe, 635/667 nm fluorescence (AID 1113).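 Also: score merges 667 nm fluorescence intensity with signal-to-noise per printed feature.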 As to conditions: higher = more signal.
A short description of assay [17]: small-molecule microarray binders of probe aShh, primary screen, biochemical, biotinylated probe, 635/667 nm fluorescence (AID 1114).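 Also: probe is biotin-labelled aShh protein from a stem cell growth factor screen; measures binding of labelled protein to compounds printed on the slide; score merges feature fluorescence at 667 nm with signal-to-noise.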 Particulars: higher = more signal.
Assay [18] can be described thus: small-molecule microarray binders of probe aNog, primary screen, biochemical, biotinylated probe, 635/667 nm fluorescence (AID 1115).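 Also: probe is biotinylated aNog protein used at 0.15 µg/mL for 1 h at 4 C; z-score combines 667 nm fluorescence of each spot with its signal to noise.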 Particulars: higher = more signal.
In assay [19] the target is Torsin-1A-interacting protein 1 (Homo sapiens) (UniProt Q5JTV8). Put plainly: LAP1 binders from COS7 cell lysate, primary screen, small-molecule microarray, 635/667 nm fluorescence (AID 1116). Particulars: COS7-hLAP1 lysate binding, 635 nm fluorescence, higher = more signal.
Chain of Torsin-1A-interacting protein 1 (Homo sapiens) (Q5JTV8 whole entry, looked up): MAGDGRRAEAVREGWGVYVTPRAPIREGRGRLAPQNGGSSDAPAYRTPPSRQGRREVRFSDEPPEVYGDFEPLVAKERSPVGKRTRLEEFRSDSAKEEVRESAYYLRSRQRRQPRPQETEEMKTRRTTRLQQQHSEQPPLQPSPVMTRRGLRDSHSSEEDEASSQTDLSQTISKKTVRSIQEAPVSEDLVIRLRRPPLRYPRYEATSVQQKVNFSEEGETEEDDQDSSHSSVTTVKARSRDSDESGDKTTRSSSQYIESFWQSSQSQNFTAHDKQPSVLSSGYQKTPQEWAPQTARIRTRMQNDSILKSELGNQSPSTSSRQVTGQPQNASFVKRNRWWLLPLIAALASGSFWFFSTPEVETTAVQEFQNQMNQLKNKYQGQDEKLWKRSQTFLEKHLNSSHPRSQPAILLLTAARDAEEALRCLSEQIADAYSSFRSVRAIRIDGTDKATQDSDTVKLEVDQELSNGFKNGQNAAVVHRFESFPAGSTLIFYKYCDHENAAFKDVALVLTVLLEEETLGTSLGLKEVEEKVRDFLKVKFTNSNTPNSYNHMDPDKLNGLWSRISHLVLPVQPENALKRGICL
Assay [20] addresses Alpha-bungarotoxin (Bungarus multicinctus) (UniProt P60615). Nature of the assay: alpha-bungarotoxin binders on microarray, profiling panel, artefact control for SMM control protein annotation, biochemical, small-molecule microarray, Alexa647 label, 635/667 nm fluorescence (AID 1117). As to conditions: alpha-BTX-A647 binding fluorescence, higher = more signal.

Chain of Left-right determination factor 2 (Homo sapiens) (O00292 whole entry, looked up): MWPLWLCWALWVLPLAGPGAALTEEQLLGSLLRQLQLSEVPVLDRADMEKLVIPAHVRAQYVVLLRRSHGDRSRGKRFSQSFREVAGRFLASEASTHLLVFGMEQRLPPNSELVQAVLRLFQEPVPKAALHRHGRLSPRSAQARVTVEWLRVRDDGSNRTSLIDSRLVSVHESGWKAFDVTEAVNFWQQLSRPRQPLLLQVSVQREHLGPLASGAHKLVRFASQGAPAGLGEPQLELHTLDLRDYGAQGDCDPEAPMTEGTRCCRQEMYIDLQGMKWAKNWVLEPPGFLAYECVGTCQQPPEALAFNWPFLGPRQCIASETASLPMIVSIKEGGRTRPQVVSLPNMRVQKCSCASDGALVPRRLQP
Chain of Alpha-bungarotoxin (Bungarus multicinctus) (P60615 whole entry, looked up): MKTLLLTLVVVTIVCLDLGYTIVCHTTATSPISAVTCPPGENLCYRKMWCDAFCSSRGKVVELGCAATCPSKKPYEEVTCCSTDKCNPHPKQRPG

Consider `COc1ccc(COC(=O)NN=C2C[C@@H](O)[C@@H](O)[C@@H]3[C@@H]4C(=O)N(C(C)(C)C)C(=O)[C@@H]4CC[C@@H]23)cc1`, for which the composite z-score was 0.182 in [1]; -0.163 in assay [2]; -0.64 in [3]; 0.189 in assay [5]; 0.787 in assay [6]; 0.314 in assay [7]. Besides, the composite z-score in [8] is 0.967; in assay [9], 1.16; in assay [10], -0.105; in assay [11], 0.653; in [13], 1.27; in assay [14], 1.19. In addition, the composite z-score in [15] was -0.306; in [16], -0.0566; in assay [17] it was -0.0626; in assay [18], 0.0498; in [19], 0.207; in [20], 0.751. Also, the z-score is 0.992 (inactive) in [4] and -0.828 in assay [12].

As for `CCCNC(=O)OC[C@H]1O[C@H](CCON=C[C@@H](C)[C@H](OCc2ccccc2)C(C)C)C=C[C@@H]1Oc1ccc(OC)cc1`, the composite z-score was -0.369 in [1]; -0.275 in assay [2]; -0.228 in [3]; -0.302 in [5]; -1.32 in assay [6]; 0.332 in assay [7]. The composite z-score is -0.245 in [8]; 0.159 in [9]; 0.33 in assay [10]; 0.427 in [11]; 0.182 in [13]; -0.755 in [14]. Further, the composite z-score was -0.515 in [15]; -0.156 in assay [16]; -0.484 in assay [17]; -0.196 in assay [18]; -0.163 in assay [19]; 0.297 in assay [20]. Also, the z-score in assay [4] was -1.54 (inactive); in assay [12], -2.17.

In the case of `COCOc1ccc(Br)cc1C(=O)C=Cc1ccc2c(c1)OCO2`, the composite z-score in assay [1] was -0.0162; in [2] it was -0.304; in [3] it was -0.662; in [5], 0.59; in [6], -0.207; in assay [7], 0.524. Moreover, the composite z-score is 0.679 in assay [8]; 0.665 in assay [9]; 1.22 in assay [10]; -0.478 in assay [11]; 0.489 in [13]; -0.978 in [14]. For the same molecule, the composite z-score in assay [15] was -1.25; in assay [16], -0.0721; in assay [17] it was -0.2; in [18], 0.0689; in [19] it was 0.0258; in assay [20], 0.075. Further, the z-score in assay [4] is -0.838 (inactive); in assay [12], -3.81.

As for `CCOC(=O)[C@H](Cc1ccccc1)NC(=O)CCC1CC(OC(=O)NCc2ccc3c(c2)OCO3)CC2(CCCC(COC(=O)NCCOC)O2)O1` (stereo not given in full), the composite z-score in assay [1] was 0.857; in assay [2], -0.219; in assay [3] it was -0.49; in assay [5] it was 1.28; in assay [6], 1.2; in assay [7], 0.584. Moreover, the composite z-score is 1.01 in assay [8]; 0.437 in assay [9]; -0.169 in [10]; 1.36 in [11]; 0.545 in [13]; 0.353 in assay [14]. For the same molecule, the composite z-score in assay [15] was -0.194; in [16], -0.124; in assay [17], -0.153; in assay [18] it was -0.0524; in assay [19] it was 0.609; in assay [20], 0.591. Also, the z-score in assay [4] was -0.991 (inactive); in assay [12], -1.08.

For `CO[C@@H]1COC(=O)[C@@H]2CCCN2C(=O)[C@@H](C)COC(=O)CCC[C@H]1C`, the composite z-score in assay [1] is 0.877; in [2] it was -0.331; in assay [3] it was -0.624; in [5], 0.981; in [6], 0.561; in assay [7], 0.38. The composite z-score in [8] is 0.621; in assay [9], 0.661; in [10], -0.751; in assay [11], 0.212; in assay [13] it was 0.83; in assay [14] it was -0.0691. Besides, the composite z-score in assay [15] is -0.911; in [16], -0.175; in [17], -0.0553; in assay [18], -0.346; in assay [19], 0.883; in assay [20], 0.482. Moreover, the z-score in [4] is -1.27 (inactive); in assay [12], -0.016.
